Bioassay records from PubChem.
PINK1 expr mod: A Quantitative High throughput Screen to Identify Chemical Modulators of PINK1 Expression; hit rate 0.2% among 410,000; Potency, µM (highest dose often 76.6 µM), most hits filed as activators; PINK1 immunofluorescence, high-content cytometry, 24 h; AID 624263, 2012; active = well fitted activation curve with a large enough effect; inconclusive = small, poorly fitted or top-dose-only effect; cell line not stated here; also: nearly all actives have a fitted effect of over 65% in size
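PINK1 protein, normally rapidly degraded, was detected by immunofluorescence after 24 hour compound treatment of a stable cell line. Titration data (5 concentrations) came from laser-scanning cytometry, with CCCP-treated wells as controls.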
Epigenetic derep: Quantitative High-Throughput Screen for Regulators of Epigenetic Control; murine LDR cells, GFP reporter derepression, 30 h; Potency, µM (titrated, usually from 53.9 µM), usual class: activators; hit rate 0.2% among 280,000; also: nearly all actives have a fitted effect of over 60% in size
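Murine LDR cells carrying a silenced, genomically integrated CMV-driven GFP reporter were exposed to compound for 30 hours at 37 C. After PBS washes, GFP-positive cells (20–120 um objects) were counted by laser-scanning microplate cytometry.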
ClpP mod: qHTS Assay for Activators of ClpP. Potency, µM (titrated, usually from 57.5 µM). purified B. subtilis ClpP, FRET peptide cleavage, 20 min. ATP-dependent Clp protease proteolytic subunit (Bacillus subtilis (strain 168)), P80244. hit rate 1.9% among 340,000. AID 651965, 2013; active = well fitted falling curve with a large enough effect; inconclusive = small, poorly fitted or top-dose-only effect; inactive = no such curve, though single readings can be large or run the other way; also: the source files actives as falling curves though it sought activators and does not explain the sign; nearly all actives have a fitted effect of over 65% in size
Target sequence (P80244 whole entry, looked up): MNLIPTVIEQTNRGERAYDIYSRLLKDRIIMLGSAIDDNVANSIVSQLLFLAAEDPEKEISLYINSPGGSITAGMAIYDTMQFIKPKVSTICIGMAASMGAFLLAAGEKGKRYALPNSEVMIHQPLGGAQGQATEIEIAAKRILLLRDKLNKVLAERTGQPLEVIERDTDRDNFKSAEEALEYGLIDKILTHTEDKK
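Buffer: 100 mM Tris/HCl pH8, 100 mM KCl, 0.05% low protease BSA, 2.5% glycerol, 0.01% Tween-20. ClpP 10 microg/mL final; 20 min RT; delta FRET normalized to ADEP and DMSO controls.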
RORgamma inh: qHTS for inhibitors of ROR gamma transcriptional activity. Nuclear receptor ROR-gamma (Mus musculus), P51450. hit rate 5.4% among 310,000. Potency, µM (highest dose often 53.6 µM), hits mostly inhibitors. AID 2551, 2010. Drosophila S2 Gal4-RORgamma UAS-luciferase reporter, 20 h; also: nearly all actives have a fitted effect of over 60% in size
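Schneider cells (Drosophila), stable Gal4 DBD–ROR gamma + UAS-luc; 1 hr cmpd preincubation; Cu2+ induction 700 uM final; 20 hr ambient; luminescence.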
VP16 counter: VP16 counterscreen qHTS for inhibitors of ROR gamma transcriptional activity; Drosophila S2 Gal4-VP16 UAS-luciferase, luminescence, 20 h; AID 2546, 2010; hit rate 3.5% among 310,000; Potency, µM (top dose mostly 53.6 µM), most hits filed as inhibitors;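 also: Gal4-VP16 expression switched on by copper sulfate through the metallothionein promoter; nearly all actives have a fitted effect of over 50% in size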
Sfp inh: qHTS Assay for Inhibitors of Bacillus subtilis Sfp phosphopantetheinyl transferase (PPTase) | Potency, µM, most hits filed as inhibitors | 4'-phosphopantetheinyl transferase ffp (Bacillus subtilis), Q9F4F7 | AID 1490, 2009 | Biochemical Sfp PPTase activity, qHTS | hit rate 3.5% among 310,000;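 also: the enzyme is Sfp with the accession as filed and its product quenches rhodamine fluorescence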
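With Hepes-Na pH 7.6 buffer containing 10 mM MgCl2, Sfp (15 nM) modified BHQ-2-YbbR (12.5 uM) using rhodamine-CoA (5 uM). Two reads 30 minutes apart at 525/598 nm yielded each well's rate.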
A number is an active result; - = inactive; ? = inconclusive; . = not tested or not shown; ! = a repeat was not active. Hits are enriched below; roughly 8.1% of the tested compounds scored in any of these assays. Unless noted, calls follow the shape of the dose curve; as a rule, active = well fitted curve in the direction sought with a large enough effect; inconclusive = small, poorly fitted or top-dose-only effect, or another doubt; inactive = no such curve, though single readings can be large; an effect the other way counts as inactive or inconclusive.

SMILES | PINK1 expr mod | Epigenetic derep | ClpP mod | RORgamma inh | VP16 counter | Sfp inh
c1ccc(C(c2ccccc2)c2cccnc2)cc1 | - | . | . | . | . | .
c1ccc2c(c1)OC[C@@H](C1=NCCN1)O2 | . | - | . | 22.4µM! | - | -
Clc1ccc(C2=CCC[C@H]3CC[C@@H]2N3)cn1 | . | - | . | - | - | -
COC(=O)C(Cc1ccc(N(CCCl)CCCl)cc1)N=Cc1ccccc1O (stereo unspecified) | - | . | . | 7.9µM | ? | -
CCC1OC2(C)C(O)C(/C=C/C=C/C=C/c3oc(=O)cc(OC)c3C)OC1(C)C2OC(C)=O (stereo unspecified) | . | . | . | 0.04µM | . | -
CCOC(=O)c1c(C)n(Cc2ccccc2)c2ccc(O)cc12 | - | - | . | - | - | 50µM
Cc1ccc(Cl)cc1N1CCN(C(=O)c2cn(CC(C)C)c(=O)c3c2c2ccccc2n3C)CC1 | - | - | 13µM | . | . | .
Cc1cc(/C=C2\C(=O)NC(=O)N(Cc3ccccc3)C2=O)c(C)n1C1CC1 | - | - | . | - | - | -
CCOc1ccc(S(=O)(=O)O)c2cccnc12 | . | . | . | - | - | 70.8µM
O=C1NS(=O)c2cc([N+](=O)[O-])cc([N+](=O)[O-])c21 (stereo unspecified) | - | - | - | - | - | 18µM
COc1ccc(C2C=C(c3ccccc3)Nc3nc(NC(=O)/C=C/c4ccccc4Cl)nn32)cc1 (stereo unspecified) | ? | - | - | . | . | .
C=CCN1C(=O)NC(=O)/C(=C\c2ccc(-c3ccccc3[N+](=O)[O-])o2)C1=O | - | - | . | - | - | 25.1µM
O=C(NC(=S)N1C[C@H]2C[C@H](C1)c1cccc(=O)n1C2)c1ccc(Cl)cc1Cl | - | . | - | 10µM | - | -
CCOC(=O)c1c(-n2c(C)cc(C=C3C(=O)NC(=S)NC3=O)c2C)sc2c1CCCC2 | - | ? | - | 12.6µM | ? | 17.8µM
CCOC(=O)c1c(/N=C/C2C(=O)NC(=O)NC2=O)sc2c1CCC2 | - | - | . | - | - | 35.5µM
CCC1(OC(=O)CN)C(=O)OCc2c1cc1n(c2=O)Cc2cc3ccccc3nc2-1 (stereo unspecified) | - | - | - | ? | ? | -
CC(C)(COCC1CO1)COCC1CO1 (stereo unspecified) | . | . | . | - | - | .
O=C(O)Cc1cccnc1C(=O)O | . | - | . | - | - | 15.8µM
COc1cc2c(cc1O)C[C@H]1NCCc3cc4c(c-2c31)OCO4 | - | - | - | 10µM | ? | -
O=[N+]([O-])c1c(Cl)c(Cl)c(Cl)c(Cl)c1Cl | - | . | . | - | - | .
Cn1c(O)c(/C=C2\N=c3ccccc3=C2CCNC(=S)NC2CC2)c(=O)n(C)c1=O | - | - | . | - | - | 31.6µM
CCN1C(=O)c2ccccc2Sc2ccc(NC(=O)Nc3ccc(Br)c(C)c3)cc21 | 16µM | - | - | . | . | .
OC[C@@H]1CCCN2CCCC[C@@H]12 | . | - | . | - | - | -
c1ccc(N=NNc2ccccc2)cc1 | . | . | . | - | - | .
c1ccc2c(CN3CCCCCCC3)c[nH]c2c1 | - | - | 28µM | - | - | -
COP(=S)(OC)Oc1ccc([N+](=O)[O-])c(C)c1 | . | . | . | - | - | ?
CCOC(=O)c1sc(/N=C/c2c(O)n(-c3ccccc3)c(=O)[nH]c2=O)c(C#N)c1C | - | - | - | - | - | 50µM
Cc1cc(/C=C/c2ccnc3ccccc23)ccc1N(CCCl)CCCl | - | . | - | . | . | .
